TbPYK inhibitor – qHTS of Trypanosoma Brucei Inhibitors; pyruvate kinase (Trypanosoma brucei), Q57TT1; TbPYK enzyme, Kinase-Glo Plus ATP luminescence, 45 min; Potency, µM (titrated, usually from 76.8 µM), for the others: at the top dose activity, negative = inhibition, most hits filed as inhibitors; 410,000 compounds, 0.12% hits; AID 624173, 2012; note: % is set by controls: 0 for no effect and ±100 for the full control effect; nearly all actives have a fitted effect of over 50% in size
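In this concentration-response screen, enzyme-free wells defined baseline while DMSO plates tracked drift. Each reaction combined TbPYK, substrate, compound and 130 uM ADP for 45 min at room temperature. Kinase-Glo Plus luminescence gave the signal.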
SARS PLP yeast – qHTS of Yeast-based Assay for SARS-CoV PLP; S. cerevisiae expressing SARS-CoV PLpro, growth rescue; Potency, µM (top dose mostly 32.9 µM), for the others: top-dose activity, positive = growth rescue, hits mostly activators; 330,000 compounds, 0.19% hits; AID 485353, 2010; calls by dose curve; note: 0% is about no effect; nearly all actives have a fitted effect of over 55% in size
Sm TGR block – qHTS Assay for the Inhibitors of Schistosoma Mansoni Peroxiredoxins. purified TGR, DTNB reduction, TNB absorbance 405 nm. 360,000 compounds, 3% hits. Potency, µM (highest dose often 114 µM), without a hit: at the top dose activity change, negative = inhibition, usual class: inhibitors. Schistosoma mansoni thioredoxin glutathione reductase (TGR), Q962Y6; note: % is set by controls: 0 for no effect and ±100 for the full control effect; nearly all actives have a fitted effect of over 60% in size
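TGR 20 nM + NADPH 100 uM (dispensed conc.), cpd preinc 15 min RT; start with NADPH (500 uM addition) then DTNB (15 mM addition). Kinetic TNB absorbance, 405 nm filter. Four-parameter Hill fit across titration.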
AmpC detergent – qHTS Inhibitors of AmpC Beta-Lactamase (assay with detergent); AmpC hydrolysis of nitrocefin, absorbance 480 nm, 0.01% Triton; P00811; 370,000 compounds, 0.041% hits; Potency, µM (top dose mostly 114 µM), for inactives: top-dose activity change, negative = inhibition, hits mostly inhibitors;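 note: 0% = no-compound wells and -100% = no-enzyme wells; nearly all actives have a fitted effect of over 25% in size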
Target sequence (P00811 whole entry, looked up): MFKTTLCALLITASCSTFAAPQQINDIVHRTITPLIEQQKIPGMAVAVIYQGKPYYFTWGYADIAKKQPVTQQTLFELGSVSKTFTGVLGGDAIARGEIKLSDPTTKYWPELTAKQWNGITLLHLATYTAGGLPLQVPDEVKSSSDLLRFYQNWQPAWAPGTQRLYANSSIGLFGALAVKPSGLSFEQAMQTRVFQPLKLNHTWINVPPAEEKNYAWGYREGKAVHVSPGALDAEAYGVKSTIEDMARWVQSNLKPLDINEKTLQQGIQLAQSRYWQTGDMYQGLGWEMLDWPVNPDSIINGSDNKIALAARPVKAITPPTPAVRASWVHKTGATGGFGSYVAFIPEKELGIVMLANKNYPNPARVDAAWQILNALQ
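AmpC (5.3 nM in the dispensed reagent) in 20 mM phosphate pH 7.0 with 0.01% (detergent screen) or 0.0001% Triton X-100 was preincubated with compounds for 15 min at room temperature. Nitrocefin was then added from an 800 uM solution, and hydrolysis was followed at 480 nm.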
AmpC no deterg – qHTS Inhibitors of AmpC Beta-Lactamase (assay without detergent); P00811; AmpC nitrocefin hydrolysis, absorbance 480 nm, 0.0001% Triton; Potency, µM (series often up to 57.1 µM), inactives show at the top dose activity change, negative = inhibition, actives largely listed as inhibitors; 330,000 compounds, 0.52% hits; AID 485341, 2010;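 note: plate controls were no compound for no effect and no enzyme for full effect; nearly all actives have a fitted effect of over 20% in size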
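AmpC (5.3 nM in the dispensed reagent) in 20 mM phosphate pH 7.0 with 0.01% (detergent screen) or 0.0001% Triton X-100 was preincubated with compounds for 15 min at room temperature. Nitrocefin was then added from an 800 uM solution, and hydrolysis was followed at 480 nm.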
RE007 growth inh – qHTS Assay for Inhibitors of the HIV-1 protein Vpr. S. pombe RE007 Vpr strain, BacTiter-Glo ATP luminescence, 24 h. Potency, µM (titrated, usually from 92.2 µM), for the others: at the top dose activity change, negative = less growth, actives largely listed as inhibitors. 360,000 compounds, 0.21% hits. AID 651644, 2012; active = well fitted falling curve with a large enough effect; inconclusive = small, poorly fitted or top-dose-only effect; inactive = no such curve, though single readings can be large or run the other way; note: % is set by controls: 0 for no effect and ±100 for the full control effect; nearly all actives have a fitted effect of over 50% in size
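Fission yeast strain RE007, carrying one chromosomally integrated HIV-1 vpr copy, was seeded at OD 0.01 in PMG+AL medium with 23 nL pinned compound. After 24 h at 30 °C and 99% humidity, viability was read by BacTiter-Glo luminescence.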
An asterisk follows results filed as active; [ ] = remark or other dose. Rows were chosen to be rich in hits. Some 3.3% of all compounds tested hit in one or more screens of this group. Unless noted, calls come from the whole dose curve; as a rule, active = well fitted curve in the direction sought with a large enough effect; inconclusive = small, poorly fitted or top-dose-only effect, or another doubt; inactive = no such curve, though single readings can be large; an effect the other way counts as inactive or inconclusive. Potency is the fitted concentration of half-maximal effect.

How did Cc1c(C(=O)O)cccc1-c1ccc(/C=C2/NC(=O)N(c3ccccc3)C2=O)o1 do in these assays?
TbPYK inhibitor: 7%; SARS PLP yeast: 1%; Sm TGR block: -27%; AmpC detergent: 6%; AmpC no deterg: -12%; RE007 growth inh: -17%

How did Cc1ccc2[nH]c3c(c2c1)CN(C(=O)CN1CCN(C(=O)c2ccco2)CC1)CC3 do in these assays?
SARS PLP yeast: 0%; Sm TGR block: -29%; AmpC detergent: 11%; AmpC no deterg: 93%

What do the screens show for `Cc1ccc(S(=O)(=O)/N=C2/C=C(C3C(=O)CC(C)(C)CC3=O)C(=O)c3ccccc32)cc1`?
TbPYK inhibitor: inconclusive; SARS PLP yeast: -23%; Sm TGR block: 14µM*; AmpC detergent: -3%; AmpC no deterg: -35%; RE007 growth inh: inconclusive

What do the screens show for `Cn1c(=O)c2c(SCC(N)=O)nc(CC(C)(C)C)nc2n(C)c1=O`?
TbPYK inhibitor: 5%; SARS PLP yeast: -6%; Sm TGR block: 3%; AmpC detergent: inconclusive; AmpC no deterg: 6.3µM*; RE007 growth inh: -9%

How did CC(=C1C(=O)c2ccccc2C1=O)N1CCC(C(N)=O)(N2CCCCC2)CC1 do in these assays?
TbPYK inhibitor: -2%; SARS PLP yeast: -3%; Sm TGR block: 32µM*; AmpC detergent: inconclusive; AmpC no deterg: -10%; RE007 growth inh: -9%

Results for COCCN(C)Cc1nc(C(c2ccccc2)c2ccccc2)no1 ?
TbPYK inhibitor: 0%; SARS PLP yeast: 2%; Sm TGR block: -29%; AmpC detergent: 1%; AmpC no deterg: 92%; RE007 growth inh: 1%

How did CCC(C)(C)n1nnnc1CN(Cc1cc2cc(OC)c(OC)cc2[nH]c1=O)C1CCCC1 do in these assays?
TbPYK inhibitor: -6%; SARS PLP yeast: 12%; Sm TGR block: 25µM*; AmpC detergent: 0%; AmpC no deterg: -7%; RE007 growth inh: 18%

Results for Clc1cc(Cl)c(OCC#CI)cc1Cl ?
TbPYK inhibitor: 4%

Results for O=C(N/C(=C\c1ccc([N+](=O)[O-])cc1)C(=O)N1CCCCC1)c1ccccc1 ?
TbPYK inhibitor: 0%; SARS PLP yeast: -6%; Sm TGR block: 9%; AmpC detergent: 7%; AmpC no deterg: -15%; RE007 growth inh: -5%

What do the screens show for `Cc1ccc(Cl)cc1NC(=O)Cn1c(=O)oc2cc(S(=O)(=O)N3CCCC3)ccc21`?
TbPYK inhibitor: -5%; Sm TGR block: -3%; AmpC detergent: 25%

How did COC(=O)CSc1nnc(-c2cccc(O)c2)o1 do in these assays?
TbPYK inhibitor: 4%; Sm TGR block: 5%; AmpC detergent: 8%

How did Cc1c(S(=O)(=O)c2ccccn2)c(N)n(Cc2cccc(Cl)c2)c1C do in these assays?
TbPYK inhibitor: 0%; SARS PLP yeast: -8%; Sm TGR block: 2µM*; AmpC detergent: 7%; AmpC no deterg: -8%; RE007 growth inh: -4%

How did Cn1c(N=Nc2ccc(N3CCOCC3)cc2)[n+](C)c2ccccc21 do in these assays?
TbPYK inhibitor: inconclusive; SARS PLP yeast: -2%; AmpC detergent: 3%; AmpC no deterg: -1%; RE007 growth inh: 18µM*

Results for Cc1cc(/C=C2\C(=O)NC(=O)N(c3ccc(Br)cc3)C2=O)c(C)n1-c1cc(C(=O)O)cc(C(=O)O)c1 ?
TbPYK inhibitor: -10%; SARS PLP yeast: 1%; Sm TGR block: 8.9µM*; AmpC detergent: -7%; AmpC no deterg: -35%

Results for O=C(/C=C/c1ccc(Br)o1)Nc1nccs1 ?
TbPYK inhibitor: -3%; SARS PLP yeast: 0%; Sm TGR block: 3.2µM*; AmpC detergent: -12%; AmpC no deterg: -12%[11.4 µM]; RE007 growth inh: 2%

What do the screens show for `CC(C)N1CCC(N2CCN(Cc3ccc(-c4ccc(Cl)cc4)o3)CC2CCO)CC1` (stereo not given)?
TbPYK inhibitor: -10%; SARS PLP yeast: 2%; Sm TGR block: 13µM*; AmpC detergent: 4%; AmpC no deterg: 44%; RE007 growth inh: 4%

How did COC(=O)C1CCN(C2CC(=O)N(c3cc(C)cc(C)c3)C2=O)CC1 (stereo not given) do in these assays?
TbPYK inhibitor: 3%; SARS PLP yeast: -5%; Sm TGR block: inconclusive; AmpC detergent: -11%; AmpC no deterg: 0%; RE007 growth inh: 35µM*

Results for O=S(=O)(Nc1nc2ccccc2s1)c1ccc(Br)s1 ?
TbPYK inhibitor: 2%; SARS PLP yeast: -3%; Sm TGR block: -8%; AmpC detergent: inconclusive; AmpC no deterg: 32µM*; RE007 growth inh: 15%

What do the screens show for `CCN1CCN(C(c2cc3cc4c(cc3[nH]c2=O)OCO4)c2nnnn2C(C)(C)CC)CC1` (stereo not given)?
TbPYK inhibitor: -7%; SARS PLP yeast: 1%; Sm TGR block: -1%; AmpC detergent: -1%; AmpC no deterg: -11%; RE007 growth inh: -8%

Results for C=CCOC(=O)/C(=C/c1cccc2ccccc12)NC(=O)c1ccccc1 ?
TbPYK inhibitor: 7%; SARS PLP yeast: -31%; Sm TGR block: 3%; AmpC detergent: inconclusive; AmpC no deterg: 13µM*; RE007 growth inh: 5%

What do the screens show for `CCOC(=O)Cn1c(=NC(=O)CSC(C)=O)sc2cc(F)ccc21`?
TbPYK inhibitor: -3%; SARS PLP yeast: 2%; Sm TGR block: 1%; AmpC detergent: inconclusive; AmpC no deterg: 35µM*; RE007 growth inh: 15%

Results for O=C(/C=C/c1ccc2ccccc2n1)c1cc(Br)ccc1O ?
TbPYK inhibitor: 4%; SARS PLP yeast: 2%; Sm TGR block: 32µM*; AmpC detergent: 2%; AmpC no deterg: -46%; RE007 growth inh: 3%

How did CC1c2cccn2CCN1S(=O)(=O)c1ccc(F)cc1 (stereo not given) do in these assays?
TbPYK inhibitor: -2%; SARS PLP yeast: -1%; Sm TGR block: inconclusive; AmpC detergent: -3%; AmpC no deterg: -14%; RE007 growth inh: 0%
